An excerpt weighted towards active compounds, which were near 6.5% of everything screened.
Vaccinia mCherry = qHTS for Stage-Specific Inhibitors of Vaccinia Orthopoxvirus: mCherry Reporter Primary qHTS. Vaccinia virus mCherry reporter infection, fluorescence. Potency, µM (highest dose often 36.5 µM), for the others: top-dose activity change, negative = inhibition, most hits filed as inhibitors. 310,000 compounds, 0.63% hits; calls by dose curve; tested in A549 cells; further: potency means the concentration at half of the fitted maximal effect; nearly all actives have a fitted effect of over 35% in size
HCMV antiviral = qHTS Assay for inhibitors of the human cytomegalovirus (HCMV) | AID 1259415, 2018 | activity change, negative = inhibition, % at 57.5 µM | 410,000 compounds, 4.5% hits | HFF cells, HCMV-luciferase reporter, 72 h; active compounds read low; in the data active means activity change below about -60%; inconclusive means no clear call, values can overlap the other calls; inactive means above about -39%
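Two-dose cell screen: HFF monolayers treated with compounds and infected with luciferase-expressing HCMV at 1 PFU/cell, 72 h at 37C, then lysed for luciferase measurement.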
FMDV inh = High Throughput Screening for Foot and Mouth Disease Virus Antivirals. FMDV antiviral cell-based qHTS. Potency, µM (highest dose often 57.9 µM), without a hit: at the top dose activity change, negative = inhibition, most hits filed as inhibitors. 410,000 compounds, 1.2% hits; calls by dose curve; tested in HEK293T cells; further: read-out not given here; potency means the concentration at half of the fitted maximal effect; nearly all actives have a fitted effect of over 45% in size
MARV entry inh = qHTS for inhibitors of binding or entry into cells for Marburg Virus; Marburg virus pseudotyped entry inhibition, cell reporter; Potency, µM (highest dose often 37.8 µM), inactives show at the top dose activity change, negative = inhibition, hits mostly inhibitors; 300,000 compounds, 1.8% hits; AID 540276, 2011; calls by dose curve; tested in HEK293 cells; further: potency means the concentration at half of the fitted maximal effect
VACV Venus inh = qHTS for Stage-Specific Inhibitors of Vaccinia Orthopoxvirus: Venus Reporter Primary qHTS; Vaccinia virus Venus reporter expression, fluorescence; Potency, µM (titrated, usually from 36.5 µM), without a hit: top-dose activity change, negative = inhibition, hits mostly inhibitors; 330,000 compounds, 0.46% hits; AID 720580, 2013; calls by dose curve; tested in A549 cells; further: potency means the concentration at half of the fitted maximal effect; nearly all actives have a fitted effect of over 30% in size
LASV entry inh = qHTS for Inhibitors of binding or entry into cells for Lassa Virus; Lassa virus pseudotype entry inhibition, cell reporter; Potency, µM (doses to about 37.9 µM), for the others: at the highest dose activity change, negative = inhibition, most hits filed as inhibitors; 300,000 compounds, 1.2% hits; AID 540256, 2011; calls by dose curve; tested in HEK293 cells; further: potency means the concentration at half of the fitted maximal effect; nearly all actives have a fitted effect of over 50% in size
* marks the source's active call; other numbers are inactive results; i = inactive; u = inconclusive; x = no result given; + = active, no number; ! = a repeat was not active; [ ] = another dose, or the depositor's remark. On the % scale 0 is the no-effect control and ±100 the full control effect.

SMILES	Vaccinia mCherry	HCMV antiviral	FMDV inh	MARV entry inh	VACV Venus inh	LASV entry inh
COc1ccc(C(C)(C)C)cc1NC(=O)c1[nH]c(C)c(C(C)=O)c1C	i	9	-4%	10µM*	-15%	11µM*
COCCNC(=O)c1oc2ccc3c(c2c1C)C(O)CC(C)(C)O3 (stereo not given)	x	40	13%	x	x	x
N=c1n(Cc2ccccc2)c2ccccc2n1CC(O)COc1ccc(Cl)cc1Cl (stereo not given)	u	-101*	35µM*	u	u	u
CN(C)c1ccc(C(C(=O)NCC2CCCO2)N(C(=O)c2snc(C(N)=O)c2N)c2ccccc2)cc1 (stereo not given)	-11%	7	-14%	u	5%	24%[46.1 µM]
CCN(c1ccccc1)S(=O)(=O)c1ccc(Cl)c(NC(=O)CSc2ncn[nH]2)c1	i	-101*	0%	-12%	-13%	-19%
COc1ccc(NC(=O)c2ccncc2)cc1S(=O)(=O)N1CCCCC1	-17%	-16	3%	x	-12%	x
COc1cc(CNn2nnnc2N)cc(Br)c1OCc1c(Cl)cccc1Cl	x	-70*	u	u	x	u
Cc1ccc(-c2csc3ncnc(SCC(=O)Nc4nnc(C)s4)c23)cc1	x	12	-1%	u	x	3%
CC(c1ccccc1)C1C(C#N)=C(N)OC2=C1C(=O)CC(C)(C)C2 (stereo not given)	x	-65*	-8%	1%	x	-6%
Cc1ccc2c(=O)c(C(=O)c3ccc(F)cc3)cn(CC(=O)NCc3ccccc3Cl)c2n1	-15%	3	-11%	x	-10%	0%[46.1 µM]
CC(=O)c1c(C(C)=O)c(C)n(-c2nc(-c3ccc(Br)cc3)c(C)s2)c1C	x	u	u	u	x	16µM*
Cc1ccnc(NC(=O)/C=C/c2ccccc2Cl)c1	-12%	-2	u	2.6µM*	3%	u
CSc1nc(NCCOCCO)c2sc3nc(-c4ccco4)c4c(c3c2n1)CCC4	x	-1	40µM*	u	u	u
C=Cc1ccc(C(=O)N2CCc3c(cnc(C)c3CNC(=O)c3ccc4c(c3)OCO4)C2)cc1	-9%	x	-4%	x	-6%	x
CCn1c2ccccc2c2cc(NC(=O)COC(=O)c3cc(S(N)(=O)=O)c(Cl)cc3Cl)ccc21	11µM*	0	-21%	-20%[46.1 µM]	u	19%
Cc1cccc(C)c1Nc1c(-c2ccc(Cl)s2)nc2ncccn12	-8%	4	-9%	u	-10%	-5%[46.1 µM]
N#CC1=C(N)Oc2cc(N)ccc2C1c1ccc(Cl)cc1 (stereo not given)	u	-18	-20%	u	-13%	u
Cc1ccccc1N1C(=O)NC(=O)/C(=C\c2cc(Br)c(N3CCOCC3)o2)C1=O	-5%	52	16µM*	u	2%	3%
Cc1ccc(NC(=O)c2c(C)oc3ccc(O)c(CN4CCOCC4)c23)c(C)c1	-4%	10	-20%	8%[46.1 µM]	1%	-13%[46.1 µM]
C[C@H](NC(=O)[C@@H]1Cc2ccccc2CN1C(=O)OC(C)(C)C)C(=O)NC1CCCCC1	-15%	+	9%	-28%[46.1 µM]	-4%	-12%[46.1 µM]
Cc1cccc(N2CCN(CCCNC(=O)C3CCCN(c4ncnc5c4nc4n5CCCCC4)C3)CC2C)c1 (stereo not given)	-24%	u	u	11µM*	u	u
COc1ccc(CN(C)C(=O)c2cccc(S(=O)(=O)N3CCN(c4ccccc4)CC3)c2)c(OC)c1OC	u	-70*	u	u	-28%	u
CCOC(=O)c1ccc(NC(=O)c2c(C)oc3nc(C)nc(N4CCCC4)c23)cc1	-4%	77	-8%	x	-18%	u
CN1c2ccccc2C(C)(C)C12CC(c1ccc(S(=O)(=O)N3CCCCC3)cc1)=NO2 (stereo not given)	-3%	-70*	4%	0.16µM*	11%	0.18µM*
Cc1cc2c(c(-c3cnccn3)c1)OC(CNC(=O)c1ccccc1C(F)(F)F)C2 (stereo not given)	-7%	x	-9%	x	-2%	x
SMILES	Vaccinia mCherry	HCMV antiviral	FMDV inh	MARV entry inh	VACV Venus inh	LASV entry inh
O=C(Cc1c[nH]c2ccccc12)N[C@@H](Cc1c[nH]c2ccccc12)C(=O)O	i	21	1%	-3%[46.1 µM]	-11%	21%[46.1 µM]
Cc1cccc(NC(=O)CSc2nc(=O)n(Cc3ccncc3)c3c2CCC3)c1C	-21%	-10	15%	x	-4%	-28%[46.1 µM]
Cc1ccc(-c2cc(C(F)(F)F)n3nc(C(=O)Nc4sc5c(c4C#N)CCC(C)C5)cc3n2)cc1 (stereo not given)	-6%	-18	-28%	11%[46.1 µM]	-1%	u
COCCCNc1nc2c(c(=O)[nH]c(=O)n2C)n1CC(O)COc1ccc(Cl)cc1 (stereo not given)	-8%	6	-6%	7%[46.1 µM]	-8%	0%[46.1 µM]
COc1cccc(N2CCN(C(=O)C3CCCN(S(=O)(=O)c4ccc(Br)s4)C3)CC2)c1 (stereo not given)	-27%	-24	18µM*	u	-16%	u
CCCN1CCc2c(sc(NC(=O)CCS(=O)(=O)c3ccccc3)c2C(N)=O)C1	-11%	-92*	-12%	2%	-19%	2%
COc1ccccc1NC(=O)CSc1ccc(-c2ccccn2)nn1	14µM*	-101*!	3%	u	u	u
O=c1c2ccccc2nc2n1C(CSCc1ccc(Cl)cc1)CS2 (stereo not given)	x	u	u	u	u	-22%
C=C1C(=O)O[C@H]2C[C@@H](C)[C@@H]3C=CC(=O)[C@@]3(C)C[C@H]12	u	-99*	25µM*	x	u	x
CCOC(=O)c1cnc(-n2nc(C)cc2C)nc1Nc1ccc(N(C)C)cc1	x	-5	-17%	u	x	7.3µM*
CCOc1ccc(OCCSc2nc3ccccc3c(=O)[nH]2)cc1	x	-10	8%	4%	x	-7%
CCN(CCCNC(=O)CSc1cc(=O)n(CC)c2ccccc12)c1cccc(C)c1	-15%	17	u	u	-12%	-30%[46.1 µM]
CCOc1ccc(-c2nc(-c3cccnc3)no2)cc1	-13%	110	-12%	5.6µM*	-6%	10µM*
O=C(Nc1ccc2nc(SCC(=O)N3CCOCC3)sc2c1)c1cccc(Br)c1	-24%	-35	25µM*	u	-26%	-18%[46.1 µM]
Fc1ccc(Nc2ncnc3ccc(-c4ccoc4)cc23)cc1	x	x	-29%	x	x	x
CCOc1cc(/C=N/NS(=O)(=O)c2ccccc2)ccc1OS(=O)(=O)c1ccc(C)cc1	x	19	20%	u	-18%	0%
C/C(=N\NC(=O)c1ccc(F)cc1)c1ccccn1	u	-98*	-30%	x	u	x
